Shown are actives, neighbours in structure and some others; about 3.2% of the full set was active somewhere.
FAK inh – FAK (human) kinase inhibition | Q05397 | biochemical FAK kinase activity assay | inhibition, %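 (tested at 7 µM)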 | 0.84% of 97,000 active | AID 727; in the data active = inhibition above about 19%
ERa coact inh – ER-alpha (human) coactivator binding inhibition | TR-FRET ER-alpha LBD / SRC-1 peptide, estradiol-bound | inhibition, % at 25.6 µM | P03372 | AID 629 | 1.7% of 86,000 active; in the data active = inhibition above about 50%
Target sequence (P03372 whole entry, looked up, the tested form may be a part): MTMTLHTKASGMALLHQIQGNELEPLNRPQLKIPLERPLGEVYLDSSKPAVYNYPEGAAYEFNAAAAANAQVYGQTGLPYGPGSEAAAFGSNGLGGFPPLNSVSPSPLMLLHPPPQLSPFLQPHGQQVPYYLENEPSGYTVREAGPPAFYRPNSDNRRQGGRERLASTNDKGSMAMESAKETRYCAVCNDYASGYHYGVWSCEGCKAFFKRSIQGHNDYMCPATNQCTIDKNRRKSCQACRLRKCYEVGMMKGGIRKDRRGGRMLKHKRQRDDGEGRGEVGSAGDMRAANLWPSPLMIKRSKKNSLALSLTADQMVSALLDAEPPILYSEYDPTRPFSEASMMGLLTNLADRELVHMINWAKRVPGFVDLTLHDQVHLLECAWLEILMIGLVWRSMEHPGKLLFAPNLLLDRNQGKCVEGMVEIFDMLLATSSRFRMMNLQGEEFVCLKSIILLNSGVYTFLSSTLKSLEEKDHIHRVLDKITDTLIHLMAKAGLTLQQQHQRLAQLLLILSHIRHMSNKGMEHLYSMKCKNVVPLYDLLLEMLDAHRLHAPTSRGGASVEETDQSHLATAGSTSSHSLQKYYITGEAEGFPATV
ERb coact inh – ER-beta (human) coactivator binding inhibition; inhibition, % at 25.6 µM; TR-FRET ER-beta LBD / SRC1-Cy5 peptide binding; receptor agonist-loaded with 1 µM estradiol; Q92731; 1.3% of 86,000 active;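 active = compounds whose percent inhibition of the receptor-coactivator binding signal exceeds about 50% in the single-dose screen, limit read from the data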
ERa SRC1 pot – enhances coactivator binding to human estrogen receptor alpha; P03372; TR-FRET ERalpha-LBD/SRC-Cy5 coactivator binding, 2 h; 100 = basal binding, no effect; coactivator binding (% of control), % at 25.6 µM; 1.3% of 86,000 active; in the data active = activity above about 200%;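 also: binding measured in presence of low estradiol as agonist stimulus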
Each line names hits and unclear results; the compound was inactive in the other large screens; [ ] = another dose, or the depositor's remark.

O=C(Nc1ccc2c(c1)OCO2)Nc1ccc(Br)cn1	ERa SRC1 pot 228
C=CCn1c(=O)c2ccccc2n2c(SCc3nnc(-c4ccccc4Br)o3)nnc12	ERa coact inh 52[fluorescence artefact?] (no result: FAK inh)
COCCN(CCOC)S(=O)(=O)c1ccc(C(=O)Nc2nc(-c3ccncc3)cs2)cc1	ERa SRC1 pot 211
O=C(COc1ccc(Cl)cc1)Nc1nc(-c2ccc(S(=O)(=O)N3CCOCC3)cc2)cs1	ERa SRC1 pot 275[fluorescence artefact?]
Fc1ccc(-c2nnc(-n3nnc4ccccc43)c3ccccc23)cc1	ERa coact inh 58
CN(C)C(=O)Cn1c(SCC(=O)N2CCCc3ccccc32)nc2ccccc21	ERa SRC1 pot 829[fluorescence artefact?]
COC(=O)c1cn(CC(=O)NC2CCCCCC2)c2ccccc12	none
COc1ccc(CNC(=O)c2nnn(Cc3ccc(OC)cc3)c2N)cc1	ERa SRC1 pot 208
Cc1nc(-c2ccc(O)c(O)c2)cs1	ERb coact inh 59
Cc1ccc(-n2c(SCC(=O)NCc3ccco3)nnc2-c2cccnc2)cc1	none
COc1ccc(Cc2nc3ccc(S(=O)(=O)N4CCOCC4)cc3[nH]2)cc1OC	none
COc1cc(NC(=O)c2cccs2)c(C(=O)OCC(=O)NCc2ccccc2)cc1OC	ERa SRC1 pot 269
Cc1cc(N2CCC(C)CC2)nc2cccc(O)c12	ERa SRC1 pot 550[fluorescence artefact?]
O=C1c2ccccc2C(=O)C1c1ccc2ccccc2n1	ERa coact inh 52[fluorescence artefact?], ERa SRC1 pot 217[fluorescence artefact?] (no result: FAK inh)
O=C(Nc1ccc2oc(-c3cccc(F)c3)nc2c1)c1ccccc1F	ERa SRC1 pot 223[fluorescence artefact?]
CCc1c(O)nc(SCC(=O)Nc2ccccc2C)[nH]c1=O	none
COc1cccc(Cn2nnc(C(=O)Nc3ccc(C)cc3)c2N)c1	ERa SRC1 pot 246[fluorescence artefact?]
CC(C)CC(OC(=O)c1cccs1)C(=O)NCc1ccco1 (configuration not stated)	ERb coact inh 58
O=C(Nc1nc(-c2ccc(S(=O)(=O)N3CCCC3)cc2)cs1)C1COc2ccccc2O1 (configuration not stated)	none
CCCCCn1c(SCC#N)nc2cc(C(=O)NCC3CCCO3)ccc2c1=O (configuration not stated)	ERa coact inh 56[fluorescence artefact?], ERa SRC1 pot 248[fluorescence artefact?]
CC(=O)Nc1nonc1-c1nc2ccccc2n1N(C(C)=O)C(C)=O	ERa coact inh 86[fluorescence artefact?], ERb coact inh 76
c1ccc(OCCCc2nc(-c3ccccn3)no2)cc1	none
C=CCSc1nnc2nc3c(nn12)c1cc(C)ccc1n3CC=C	none
CCOc1ccc2nc3c(cc2c1)CN(CCOC)C(=NCCOC)S3	ERa SRC1 pot 483[fluorescence artefact?]
COC(=O)Cn1c(=O)cnc2ccccc21	none (no result: FAK inh)
O=C(Cc1ccccc1)Nc1ccc2oc(-c3ccncc3)nc2c1	ERa coact inh 51[fluorescence artefact?], ERa SRC1 pot 299[fluorescence artefact?] (no result: FAK inh)
O=C(c1ccc2c(c1)[nH]c(=S)n1c3ccccc3nc21)N1CCN(c2ncccn2)CC1	ERa coact inh 51[fluorescence artefact?]
COc1cc(C)nc(N2CCCC(C(=O)Nc3cc(Cl)ccc3OC)C2)n1 (configuration not stated)	none
COCCNC(=O)C(c1cccs1)N(C(=O)Cn1nnc2ccccc21)c1ccc(OC)cc1 (configuration not stated)	none
O=C(Nc1ccc2c(c1)OCO2)C1CCCCN1S(=O)(=O)c1ccc(F)cc1 (configuration not stated)	none
Cc1ccc2[nH]c(=O)c(C3C(C#N)=C(N)Oc4c3ccc3cccnc43)cc2c1 (configuration not stated)	ERa coact inh 79, ERb coact inh 61
O=C(Nc1cnc2ccccn2c1=O)c1ccc(F)cc1	ERb coact inh 65
Cc1cc(NC(=O)c2cc(-c3ccco3)on2)n(-c2ccccc2)n1	none
O=C(COC(=O)c1ccc(S(=O)(=O)N2CCOCC2)cc1)Nc1nc(-c2ccccc2)cs1	none
CCOC(=O)c1[nH]c(C)c(C(=O)c2ccc(C)cc2)c1C	ERa coact inh 57[fluorescence artefact?]
CCCCC(=O)NC1(C(F)(F)F)C(=O)Nc2c1c(=O)[nH]c(=O)n2Cc1ccco1 (configuration not stated)	none (no result: ERa coact inh, ERb coact inh, ERa SRC1 pot)
Nc1cc(N)cc(-c2nc3ccccc3o2)c1	none (no result: FAK inh)
CCCC1(CCC)NC(=O)N(CC(=O)N2CCN(C(=O)c3ccco3)CC2)C1=O	none (no result: ERa coact inh, ERb coact inh, ERa SRC1 pot)
CCOc1ccc2[nH]cc(C(=O)N3CCN(C4CCCCC4)CC3)c(=O)c2c1	none
O=c1c2ccccc2nc2n1C(CSCc1ccc(Cl)cc1Cl)CS2 (configuration not stated)	none (no result: ERa coact inh, ERb coact inh, ERa SRC1 pot)
CCc1cccc(CC)c1NC(=O)C1CC(=O)N(c2ccc3c(c2)OCCO3)C1 (configuration not stated)	none (no result: ERa coact inh, ERb coact inh, ERa SRC1 pot)
CCn1nnc(NC(=O)c2ccc(-c3ccc(Cl)cc3)o2)n1	none
CC(C)c1ccc(CNc2ccc(N3CCOCC3)cc2)cc1	ERa SRC1 pot 530[fluorescence artefact?]
Cc1ccc(-c2nnc(SCC(=O)Nc3sc(C)c(C)c3C#N)n2C)cc1	ERa SRC1 pot 248[fluorescence artefact?]
COc1ccc(C(C(=O)Nc2ccc(F)cc2)N(C(=O)Cn2nnc3ccccc32)C2CC2)cc1 (configuration not stated)	none (no result: ERa coact inh, ERb coact inh, ERa SRC1 pot)
CC(=O)C1=C(O)C(=O)N(c2nnn(C)n2)C1c1cccs1 (configuration not stated)	ERb coact inh 79[fluorescence artefact?]
Cc1cnn(-c2ccc3nnc(-c4ccc(Cl)cc4)n3n2)c1	ERa SRC1 pot 329[fluorescence artefact?]
Cc1cc2cc(CNC(=O)c3cccs3)ccc2n1C	ERa coact inh 75[fluorescence artefact?] (no result: FAK inh)
Cc1sc2ncn(CC(=O)OC(C)C)c(=O)c2c1C	none (no result: ERa coact inh, ERb coact inh, ERa SRC1 pot)
Cc1ccc(S(=O)(=O)c2nc(S(C)(=O)=O)sc2NCC2CCCO2)cc1 (configuration not stated)	ERa SRC1 pot 611
CCC1(COC(=O)Nc2cccc(Cl)c2)COC1	none
COCCN1CCn2c(nc3cc(NC(=O)c4cccs4)ccc32)C1	ERa coact inh 74[fluorescence artefact?]
Nn1c(COc2ccccc2)nnc1SCC(=O)O	ERa SRC1 pot 252[fluorescence artefact?]
CC(C)c1nnc(NC(=O)C2CCCCC2)s1	none
CCNc1ccc(Br)cc(C(=O)/C=C/c2c(Cl)cccc2Cl)c1=O	ERa coact inh 75[fluorescence artefact?], ERb coact inh 72[fluorescence artefact?]
CCS(=O)(=O)N1CCC(C(=O)N2CCc3ccccc3C2)CC1	ERa SRC1 pot 245[fluorescence artefact?]
CCOC(=O)c1cnn(-c2nc(SC)nc3sc4c(c23)CCC4)c1N	ERa coact inh 75[fluorescence artefact?], ERb coact inh 60
CCOC(=O)Cc1csc(NC(=O)c2ccc(Br)s2)n1	none
CSc1ccc(Cl)c(C(=O)OCC(=O)N2CCOCC2)c1	none
CCCc1nc2n[nH]c(N)c2c2c1COC(C)(C)C2	none
Cc1cccc(-n2cnc(C(=O)N/N=C\c3ccc(Br)cc3)c2)n1	ERa SRC1 pot 515[fluorescence artefact?]
CCCCc1cc2c(c(NC(=O)CC)n1)c(=O)oc1ccccc12	ERa coact inh 62[fluorescence artefact?]

Screening data as filed in PubChem BioAssay.
